Screening data deposited in PubChem BioAssay by several laboratories.
Only some compounds are listed: those with a hit (about 4.1% of all), similar ones and a draw of the others.
TROY NFkB inh – inhibitors of TROY-dependent NF-kB signaling; Q293 LMP1-TROYcd NF-kB luciferase reporter, 4 h; inhibition, % at 10 µM; actives 0.98% (n = 360,000); AID 1347056;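 active means compounds whose plate-normalised and pattern-corrected inhibition of the luciferase reporter signal at the single screening dose is 50% or more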
Peg3 prom inh – reduces Peg3 promoter-driven luciferase expression in HeLa; HeLa PEG-Prom luciferase reporter, luminescence, overnight; inhibition, % at 20 µM; actives 1.7% (n = 360,000); AID 588405;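 active means inhibition of at least 50% at 20 µM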
TRPM1 prom inh – inhibitors of MITF-driven TRPM1 promoter in melanoma cells | SK-MEL-5 TRPM1 promoter luciferase, 24 h | inhibition, % at 12.5 µM | actives 0.83% (n = 330,000);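 active means mean inhibition across replicates of 60% or more, whatever share of single replicates reaches that level; inconclusive means some that reach 60%, reason not given; inactive means mean inhibition across replicates below 60%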
Shn3 3UTR inh – inhibitors of Schnurri-3 3'UTR reporter in osteoblasts | Clone20 osteoblast Shn3 3'UTR firefly luciferase, 24 h | actives 0.52% (n = 360,000) | inhibition, % at 12.5 µM;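 active means mean inhibition of at least 75% with every replicate also reaching 75%; inconclusive means mean inhibition at least 75% but some replicate below; inactive means mean inhibition below 75%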;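 further: 0% = median of neutral control wells and 100% = pilot-screen positive control compound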
TWEAK Fn14 block – inhibitors of TWEAK-Fn14 interaction signaling | TWEAK-stimulated Fn14 reporter cells, luciferase luminescence, 8 h | inhibition, % at 10 µM | actives 2% (n = 360,000); in the data active means inhibition above about 50%
LMP1 NFkB inh – inhibitors of Epstein-Barr LMP1-induced NF-kappaB reporter | actives 0.69% (n = 350,000) | AID 504558 | inhibition, % at 12.5 µM | LMP1-induced NF-kappaB luciferase reporter cells, luminescence; in the data active means inhibition above about 41%; inconclusive means no clear call, values can overlap the other calls;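 further: 0% = neutral control wells and 100% = reference inhibitor control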
Numbers without * were called inactive; ? = inconclusive; nt = no result shown.

SMILES	TROY NFkB inh	Peg3 prom inh	TRPM1 prom inh	Shn3 3UTR inh	TWEAK Fn14 block	LMP1 NFkB inh
CNC(=O)C[C@@H]1C(=O)N(CCc2ccccc2)CC1(C)C	-6	-20	nt	-18	-6	1
CCC(=O)N1CCCN(S(=O)(=O)c2ccc(C)cc2)C1c1ccc(OC)cc1 (configuration not stated)	16	18	10	18	30	-1
CC1=C(C(=O)Nc2ccccc2)C(c2ccc(C)cc2)N=C(Nc2nc3ccccc3o2)N1 (configuration not stated)	8	77*	22	68	-58	-16
Cc1ccc(Sc2cc(NCCCO)c([N+](=O)[O-])c3nonc23)cc1	21	21	13	-14	55*	14
O=C(CCCn1c(=S)[nH]c2cc3c(cc2c1=O)OCO3)N1CCN(c2ccc(Cl)cc2)CC1	58*	25	18	22	17	22
Cc1nn(CCc2nn[nH]n2)c2nc(-c3ccccc3)cc(C(F)(F)F)c12	11	14	6	18	-4	-13
N=c1n(CCO)c2ccccc2n1Cc1ccccc1Cl	-16	13	7	2	-7	4
c1cncc(CNc2ncnc3ccc(-c4ccoc4)cc23)c1	47	19	7	13	84*	46*
CCCN(CC(=O)Nc1ccccc1Br)CC(=O)Nc1ccc(F)c(F)c1F	38	16	1	-44	26	-27
COCCOC(=O)c1c(C)oc2ccc(O)c(CN3CCC(C)CC3)c12 (tested in a mixture with another compound)	-20	-2	-7	93*	8	8
CCN(C[C@H]1N[C@@](C)(C(=O)OC)[C@H]2C(=O)N(C)C(=O)[C@@H]12)C(=O)Nc1ccc(C)cc1	-26	8	1	4	3	-6
COc1ccc(/C=C2/CSC/C(=C/c3ccc(OC)c(OC)c3)C2=O)cc1OC	15	100*	99*	98*	92*	90*
CN[C@H]1CC[C@@H](c2ccc(Cl)c(Cl)c2)c2ccccc21	nt	95*	20	1	-23	-16
CC(C)[C@@H]1CC[C@@H](C)C[C@H]1OC(=O)C[n+]1cc(-c2ccc(Cl)cc2)n2c1CCCCC2	50	50	79*	79	64*	30
CC(C)(C)OC(=O)NCCc1onc(-c2ccccc2F)c1C(=O)O	-11	7	nt	-3	-17	-5
O=C(COC(=O)c1ccccc1)NC1CCCCCC1	-40	-80	-3	9	-2	0
CCOc1ccc(-n2nc3c(SCCN4CCCC4)nnc(C)c3c2C)cc1	-20	13	-12	27	-5	5
O=C1Nc2ccc(Br)cc2/C1=N\N=C\C1=C(N2CCOCC2)C(=C/c2ccccc2)/CC1	17	30	30	-16	10	-2
CCOC(=O)c1nnc(-c2ccc(C)cc2)nc1Sc1cccc(Cl)c1	-22	13	2	-20	-11	3
O=S(=O)(Nc1ccc2c(c1)OCCO2)c1cccc(F)c1	40	9	9	20	52*	8
O=C(CSc1n[nH]c(-c2ccccn2)n1)Nc1cccc(Cl)c1	8	38	33	92*	21	37
CC(=O)n1cc(C(C[N+](=O)[O-])SCCN)c2ccccc21 (configuration not stated)	-8	47	86*	43	11	22
COc1ccc(NC(=S)NNc2ccc([N+](=O)[O-])cc2S(=O)(=O)Nc2ccc(C)cc2C)cc1	29	52*	4	25	37	12
Cc1cccc(N(Cc2cc(=O)[nH]c3ccccc23)C(=O)CCl)c1	24	95*	76*	-3	86*	17
COc1cccc(/C=N/NC(=O)c2cc3c(OC)ccc(OC)c3[nH]2)c1O	-1	52*	21	94*	-7	15
SMILES	TROY NFkB inh	Peg3 prom inh	TRPM1 prom inh	Shn3 3UTR inh	TWEAK Fn14 block	LMP1 NFkB inh
Cc1ccc(S(=O)(=O)N2CCN(C(=O)c3ccccc3Cc3ccccc3)CC2)c(C)c1	3	19	-3	14	17	1
COc1cccc(CN(C)CC(=O)Nc2cccc(C(F)(F)F)c2)c1OC	6	17	-6	12	74*	9
COC(=O)c1cc(=O)n(-c2ccccc2)c(=Nc2ccccc2)s1	-6	33	-6	-4	23	7
CC[n+]1c(/C=C/c2ccc(OC(C)=O)c(OC)c2)ccc2ccccc21	-37	-44	-84	-123	-30	2
CC(=O)NC(C)(c1ccccc1)c1nc(-c2ccc(S(C)(=O)=O)cc2)cs1 (configuration not stated)	0	8	nt	-11	4	nt
Nc1ccc(-c2nc3cc([N+](=O)[O-])ccc3o2)cc1	-30	-237	-41	-63	-19	-31
